IL2 activator = qHTS of IL-2 Activators. IL-2 activation reporter assay, cell-based qHTS; stimulated with anti-CD3/CD4/CD28 beads; in transgenic mouse T cells. activation, % (series mostly up to about 46 µM). hit rate 0.065% among 360,000; in the data active = activation above about 50%; inconclusive = mostly about 30% to 49%; note: 0% is about no effect
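Unstimulated transgenic mouse T cells; 60-min compound exposure; bead-based TCR/CD4/CD28 stimulation; 18 h culture, 37 degrees C; dual fluorescence (EGFP, DsRed) plate cytometry.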
miR-21 reporter = qHTS Assay for Modulators of miRNAs and/orActivators of miR-21; HeLa miR-21 FLuc reporter, luciferase, 48 h; Potency, µM (titrated, usually from 38.3 µM), without a hit: top-dose activity change, positive = activation, hits mostly activators; 340,000 tested, under 10 active; AID 2288, 2010;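 note: % of control where 0% means no effect; miR-21 action dims this reporter so a rising signal means less miR-21 action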
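HeLa cells stably expressing CMV-driven firefly luciferase with a downstream miR-21 binding sequence, endogenously expressing miR-21, were treated with titrations (up to about 40uM final) for 48 hours at 37 degree Celsius. Luciferase luminescence was read after lysis.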
Nrf2 inh = Nrf2 qHTS screen for inhibitors | AID 504444, 2011 | Potency, µM (series often up to 46 µM), inactives show at the highest dose activity change, negative = inhibition, most hits filed as inhibitors | A549 ARE-Fluc reporter, luciferase luminescence, 18-24 h | hit rate 2.1% among 360,000; note: potency is the fitted concentration of half-maximal effect; % is set by controls: 0 for no effect and ±100 for the full control effect; nearly all actives have a fitted effect of over 60% in size
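Quantitative HTS in A549 cells stably bearing an antioxidant response element-firefly luciferase construct. Inhibition of Nrf2-driven transcription was scored by luminescence after 18-24 h of compound exposure at 37 °C.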
Nrf2 activator = qHTS of Nrf2 Activators. AID 624171, 2012. hit rate 0.31% among 410,000. Potency, µM (top dose mostly 46.1 µM), without a hit: top-dose activation, most hits filed as activators. AREc32 ARE-luciferase reporter (MCF7-derived line), luminescence, 24 h; note: potency is the fitted concentration of half-maximal effect; % of control where 0% means no effect; nearly all actives have a fitted effect of over 65% in size
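Quantitative high-throughput format: AREc32 reporter cells, 1000 per well, received compound by pin transfer and were incubated 24 hr at 37 deg C, 5% CO2, before Steady-Glo luminescence detection.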
ClpP mod = qHTS Assay for Activators of ClpP. ATP-dependent Clp protease proteolytic subunit (Bacillus subtilis (strain 168)), P80244. purified B. subtilis ClpP, FRET peptide cleavage, 20 min. Potency, µM (doses to about 57.5 µM), for the others: top-dose activity change, negative = active. hit rate 1.9% among 340,000. AID 651965, 2013; active = well fitted falling curve with a large enough effect; inconclusive = small, poorly fitted or top-dose-only effect; inactive = no such curve, though single readings can be large or run the other way; note: potency is the fitted concentration of half-maximal effect; the source files actives as falling curves though it sought activators and does not explain the sign; nearly all actives have a fitted effect of over 65% in size
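FRET quenching reversal measured ClpP activation: 10 microg/mL B. subtilis ClpP at pH 8 with the FRET-FV decapeptide, read at 430 nm after 320 nm excitation. The 20-min minus 0-min signal was scaled between DMSO/no-enzyme wells and ADEP (5.8 microM final).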
A549 viability = Nrf2 qHTS screen for inhibitors: counterscreen for cytotoxicity. A549 ARE-Fluc cells, CellTiter-Fluor viability, 18-24 h. Potency, µM (doses to about 46 µM), for inactives: top-dose activity change, negative = cytotoxicity, actives largely listed as inhibitors. hit rate 0.16% among 390,000; note: potency is the fitted concentration of half-maximal effect; % is set by controls: 0 for no effect and ±100 for the full control effect
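Cytotoxicity counterscreen: CellTiter-Fluor fluorescence was measured in A549 ARE_Fluc cells after 18-24 h of compound exposure in a concentration series. The subsequent BugLite luminescent read reports ARE-luciferase activity.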
An asterisk follows results filed as active; ? = inconclusive; · = no result given. Hits are enriched below; roughly 3.7% of the tested compounds scored in any of these assays. Unless noted, calls come from the whole dose curve; as a rule, active = well fitted curve in the direction sought with a large enough effect; inconclusive = small, poorly fitted or top-dose-only effect, or another doubt; inactive = no such curve, though single readings can be large; an effect the other way counts as inactive or inconclusive.

SMILES	IL2 activator	miR-21 reporter	Nrf2 inh	Nrf2 activator	ClpP mod	A549 viability
CC(C)OC(=O)c1ccc(NCc2cc(O)ccc2O)cc1	-3	·	7%	13µM*	-20%	-8%
CN1CCN(C(c2ccc(Cl)cc2Cl)c2sc3nc(-c4ccco4)nn3c2O)CC1 (stereo not drawn)	·	-5%	·	-1%	-2%	-11%
O=C(O)/C=C/c1ccc([N+](=O)[O-])o1	0	-5%	?	?	·	-3%
COc1ccc(-c2cnc(SCC(=O)Nc3cc(C)on3)n2Cc2ccco2)cc1	-1	-7%	-13%	0%	-1%	-7%
COc1ccc(/C=C(/NC(=O)c2ccco2)C(=O)N2CCCCC2)cc1	-3	-5%	0%	0%	14µM*	-2%
Cc1ccc(-c2cc(C(=O)NCc3ccccn3)c3ccccc3n2)cc1C	0	16%	3%	1%	32µM*	-1%
CCc1ccc(-c2cc(C)no2)cc1S(=O)(=O)N1CCOc2ccc(C)cc21	-4	14%	13µM*	3%	-2%	2%
CCOC(=O)c1c(C)[nH]c(C)c1S(=O)(=O)N1CCN(c2cccc(C(F)(F)F)c2)CC1	·	18%	0%	-2%	-10%	-4%
CC(Oc1ccccc1)C(=O)Nc1c(C(=O)Nc2cccc(F)c2)oc2ccccc12 (stereo not drawn)	·	-1%	7%	-1%	?	2%
COc1ccc(NC(=O)COC(=O)Cn2cnc3ccccc32)cc1	1	·	10%	-1%	1%	10%
CCc1noc(C)c1C(=O)Nc1nc(-c2cccs2)cs1	-2	·	?	?	·	-1%
COc1ccc(-c2cc(C(=O)N3CCCCCC3)c3ccccc3n2)cc1	-5	·	-2%	3%	6.3µM*	3%
Cc1ccccc1NC(=O)c1ccccc1OCC(=O)Nc1ccc(Br)cc1	·	·	·	·	-9%	·
CCc1nc2c(OCc3cccc(Cl)c3)cccn2c1N(C)C(=O)C(C)C	0	·	·	3%	1%	·
CC(C)(C)c1ccc(C(=O)NNc2ncnc3c2cnn3-c2ccccc2)cc1	·	-4%	·	-1%	1%	-10%
COc1ccc(-c2cn3nc(N4CCC(C(=O)NCc5ccccc5F)CC4)sc3n2)cc1	·	-32%	?	4%	-1%	13%
CCOC(=O)c1ccccc1NC(=O)Cn1c2ncccc2c(=O)n1-c1ccccc1	·	4%	?	-1%	11µM*	9%
O=c1[nH]c2ccccc2cc1-c1noc(-c2cccnc2)n1	0	-6%	4%	2%	32µM*	2%
O=C(Nc1ccc(Cl)cc1Cl)[C@@H]1CC=C[C@@H]2CCN(Cc3ccccc3)C(=O)[C@@H]21	·	·	·	·	1%	·
COc1ccc(CN=Cc2[nH]c3ccc(Br)c(Cl)c3c2O)cc1	0	6%	·	?	-4%	4%
CCC(Sc1ccc(Cl)cc1)C(=O)Nc1nnc(-c2cccc([N+](=O)[O-])c2)s1 (stereo not drawn)	0	-7%	?	13µM*	-3%	14%
CCOC(=O)c1cnc2ccc(OC)cc2c1Nc1ccc(OCc2ccccc2Cl)cc1	·	?	?	0%	0%	-14%
COCCNc1ncnc2c1cnn2-c1ccc(Cl)cc1	0	-34%	?	0%	22µM*	-3%
Cc1ccc(-c2cc(C(=O)N/N=C/c3ccc([N+](=O)[O-])o3)c3ccccc3n2)o1	-4	19%	21µM*	2%	-3%	?
CCC(=NCCc1c(C)[nH]c2ccccc12)C1=C(O)CC(c2ccccc2)CC1=O (stereo not drawn)	-3	18%	-22%	3%	-2%	-12%
SMILES	IL2 activator	miR-21 reporter	Nrf2 inh	Nrf2 activator	ClpP mod	A549 viability
COc1cc(NC2CCCCC2O)c2nc(-c3ccc(Cl)cc3)ccc2c1 (stereo not drawn)	-5	-31%	?	-3%	0%	9.2µM*
CCc1c(C)nc2nncn2c1NCc1ccc(Cl)cc1	·	?	8.2µM*	0%	2%	-17%
Cc1ccc(S(=O)(=O)CCSc2nc(C)cc(C)c2C#N)cc1	-2	-1%	21µM*	4%	-3%	-21%
O=C1CCCCCC1C1(O)C(=O)Nc2ccccc21 (stereo not drawn)	-1	-6%	·	0%	11µM*	-5%
COc1ccccc1N1CCN(C(=O)c2cc3c(=O)oc4ccc(C)cc4c3s2)CC1	·	-3%	8%	0%	-2%	4%
O=c1[nH]cnc2sc(-c3ccccc3)cc12	-2	-52%	6%	1%	32µM*	9%
CCOc1ccc(C(=O)Nc2ccc(-c3nc4cc(C)ccc4o3)cc2)cc1	·	-26%	·	2%	-27%	-7%
COc1ccc(Nc2nc(-c3sc(C)nc3C)cs2)cc1	1	6%	-16%	11%	-5%	-10%
CN(C)CCCNc1cc(C(C)(C)C)nc2c(-c3ccc(Cl)cc3)cnn12	-6	?	6%	2%	·	?
CCCOc1ccc(-c2nc(C#N)c(N3CCN(C)CC3)o2)cc1	0	-6%	-7%	0%	32µM*	-2%
COc1ccc(NC(=O)c2ccc(-c3nc(CSc4ccc(C)cc4)c(C)o3)cc2)cc1Cl	·	1%	23µM*	0%	-19%	-13%
Cc1ccc(S(=O)(=O)N[C@@H](Cc2ccccc2)C(=O)CCl)cc1	-1	?	18µM*	6%	0%	-10%
CN(C)c1ccc(/C=C/c2c3c(nc4ccccc24)CCCC3)cc1	·	·	·	·	-1%	·
Cc1ccc(-c2cc(C(=O)N3CC(C)OC(C)C3)c3ccccc3n2)o1 (stereo not drawn)	-3	·	?	2%	14µM*	-6%
O=C(Nc1ccc(Cl)cc1)c1sccc1-n1cccc1	-1	-6%	?	11µM*	·	11%
COc1ccc(Br)cc1CNC(=O)c1cc2n(n1)CCCN(Cc1ccc(C)cc1)C2=O	·	1%	·	4%	1%	-9%
Cc1nc(-c2ccccc2)sc1-c1nc(-c2cccs2)ncc1S(=O)(=O)c1ccccc1	·	-3%	·	·	·	·
CN(C)C(=O)c1ccc(NC(=O)c2cccc(S(=O)(=O)N3CCN(Cc4ccccc4)CC3)c2)cc1	0	·	18µM*	0%	0%	-4%
CCCCn1c(CN(Cc2ccccc2)Cc2ccccc2)nc2c1c(=O)n(C)c(=O)n2C	-1	·	6%	7%	-2%	2%
Cc1ccc(CNC(=O)c2nnc(Cc3cccc(F)c3)o2)cc1	·	-6%	15%	0%	-1%	?
